In all, about 83,000 compounds went through this assay and fewer than 10 were called active. The rule behind the calls is not given here. A selection follows. Results with a measured potency or affinity are listed apart.
Molecular target: Heat shock cognate 71 kDa protein (Homo sapiens) (UniProt P11142)
Test: Hsc70 inhibitors, probe displacement, primary screen, biochemical, fluorescence polarization (AID 568)
Conditions: mP, at 20 µM, hits give high values

Chain of Heat shock cognate 71 kDa protein (Homo sapiens) (P11142 whole entry, looked up): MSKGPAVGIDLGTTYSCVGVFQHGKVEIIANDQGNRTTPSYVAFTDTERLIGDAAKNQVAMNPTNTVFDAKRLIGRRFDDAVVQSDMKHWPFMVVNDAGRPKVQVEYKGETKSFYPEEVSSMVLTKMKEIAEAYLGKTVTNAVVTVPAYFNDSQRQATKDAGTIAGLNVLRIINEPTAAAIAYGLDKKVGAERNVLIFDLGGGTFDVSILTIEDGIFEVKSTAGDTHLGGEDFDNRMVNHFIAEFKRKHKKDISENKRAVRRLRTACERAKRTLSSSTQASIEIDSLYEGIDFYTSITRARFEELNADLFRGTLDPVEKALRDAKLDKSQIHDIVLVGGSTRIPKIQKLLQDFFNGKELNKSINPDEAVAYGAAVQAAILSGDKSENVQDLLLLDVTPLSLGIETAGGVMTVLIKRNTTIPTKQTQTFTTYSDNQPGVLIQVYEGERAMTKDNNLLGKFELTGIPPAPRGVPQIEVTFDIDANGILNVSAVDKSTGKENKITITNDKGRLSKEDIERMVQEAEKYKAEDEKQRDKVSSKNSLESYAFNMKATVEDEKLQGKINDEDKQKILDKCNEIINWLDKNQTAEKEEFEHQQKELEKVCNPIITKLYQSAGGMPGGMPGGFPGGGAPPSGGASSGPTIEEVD
Chain of Heat shock cognate 71 kDa protein (Homo sapiens) (P11142 whole entry, looked up): as above

displacement, inactive:
O=C(Nc1cccc(Cl)c1N1CCCC1)c1cc2ccccc2o1 -2.4%
CCOC(=O)C1=NN(c2ccccc2)C2(S1)SC(C(C)=O)=C(C)N2c1ccccc1 (stereo not drawn) 3.4%
Cc1noc(C)c1CSc1nnc2cc(C)c3ccccc3n12 -6.7%
Cc1ccc(C(=O)NCc2occc2C(=O)O)o1 2.4%
CCn1c2ccccc2c2nnc(SCC(=O)Nc3ncccn3)nc21 5.9%
COc1ccc(S(=O)(=O)NCC(=O)N(CC(=O)NCC2CCCO2)c2c(C)cccc2C)cc1 (stereo not drawn) -3.5%
O=C(Nc1ccncc1)c1cc(F)cc(F)c1 3.6%
c1ccc2sc(N3CCN(Cc4nnnn4CC4CCCO4)CC3)nc2c1 (stereo not drawn) 1.7%
Cn1c(SCc2ccc(F)cc2)nnc1-c1cccs1 -5%
CCOc1ccc(C(C#N)N2CCOCC2)cc1OC (stereo not drawn) -4.5%
CCCCN(C(=O)c1cc(OC)c(OC)c(OC)c1)C1=CC2CCC(C1)N2C (stereo not drawn) -2.2%
Cc1nn(-c2ccccn2)c2nc(-c3cccs3)cc(C(=O)N3CCOCC3)c12 0.1%
Cn1c(SCC(=O)NCc2ccc3c(c2)OCO3)nnc1-c1cccs1 -4.3%
COc1ccc(-c2nc(C)c(C(C)=O)n2O)cc1 3.1%
COC(=O)c1ccc(OCC(=O)c2ccccc2OC)cc1 2.4%
CCOC(=O)c1ccc2nc(NC(=O)c3cccs3)sc2c1 -11.3%
O=C(c1cccc(S(=O)(=O)N2CCCCC2)c1)N1CCN(S(=O)(=O)c2ccc(F)cc2)CC1 7.4%
N#Cc1ccccc1NC(=O)CSc1nnc(-c2ccccc2O)n1-c1ccccc1 -3.5%
CCN(CC)S(=O)(=O)c1cccc(C(=O)Nc2cccnc2)c1 4.9%
CCOC(=O)c1cccc(N2C(=O)C3C(C(=O)NC4CC4)C4(C)C=CC3(O4)C2C(=O)NC(C)(C)C)c1 (stereo not drawn) 0.8%
COc1ccc(NC(=O)CSc2nc3ccccc3c(=O)n2CCNC(C)=O)cc1 1%
CC(C)c1ccc(-c2nnn(Cc3nc4ccccc4s3)n2)cc1 7.9%
CC1=C(C(=O)N2CCOCC2)C(c2cccs2)NC(=O)N1 (stereo not drawn) 1.5%
Cc1c(NC2=NC(C)(C)Cc3ccccc32)c(=O)n(-c2ccccc2)n1C -0.6%
CCc1ccccc1NC(=O)N[C@@H](C)C(=O)O 4.3%
CCCCNC(=S)NNC(=O)c1ccco1 4%
CC1=C(C(=O)OC(C)C)C(c2c[nH]c3ccccc23)n2ncnc2N1 (stereo not drawn) 4.3%
CNS(=O)(=O)c1cccc2cccnc12 5.1%
Cc1ccc(C)c(-n2c(SCC(=O)NCC3CCCO3)nnc2-c2ccoc2C)c1 (stereo not drawn) -2.3%
O=C1C2C3C=CC(C3)C2C(=O)N1c1ccc2ccccc2n1 (stereo not drawn) 6.3%
CCOC(=O)c1c(NC(=O)CSc2nnc(-c3cccnc3)o2)sc2c1CCC2 -5%
Cn1c(CNC(=O)c2cccs2)nnc1SCC(=O)Nc1ccc(Cl)cc1 1.1%
COc1ccc(Br)cc1CNC(=O)CCc1nc(-c2ccccc2F)no1 0%
COC(=O)c1[nH]nc2c1C(=O)N(C1CCCCC1)C2=O 2.9%
CCCC1CCC(C2=N/C(=C\c3ccc(OC)c(OC)c3)C(=O)O2)CC1 (stereo not drawn) -5%
Cn1c(CCN2CCN(c3ccccc3)CC2)nc2cc(NC(=O)c3ccco3)ccc21 0.4%
O=C(COC(=O)c1cccnc1)c1ccc(Cl)c(Cl)c1 -1.2%
CCn1c(COc2ccccc2C)nnc1SCC(=O)CC(=O)Nc1ccccc1 2.2%
CN(Cc1ccccc1)C(=O)c1ccc2c(c1)OCCO2 0.2%
Cn1cc(S(=O)(=O)CC(=O)Nc2ccc3c(c2)OCCO3)c2ccccc21 7.1%
NC(=O)c1ccccc1N/C=C/C(=O)c1ccco1 5.3%
CCN1CCN(CCCNC(=O)C2CCCN(c3nnc(-n4cccc4)s3)C2)CC1 (stereo not drawn) 7%
Cc1ccc2oc(=O)c3cnn(CC(=O)NCCN4CCOCC4)c3c2c1 2.8%
Cc1c(C(=O)O)oc2ccc(S(=O)(=O)NCc3ccccc3)cc12 -0.1%
COc1ccc(C(c2nnnn2Cc2cccs2)N2CCN(c3ccccc3F)CC2)cc1 (stereo not drawn) -2.2%
CC(=O)NCCn1c(SCC(=O)NCCC2=CCCCC2)nc2ccccc2c1=O -4.3%
Cc1cc(C)cc(N(C(=O)c2ccc3c(c2)OCO3)C2C=CS(=O)(=O)C2)c1 (stereo not drawn) -3.3%
CCN(CC)S(=O)(=O)c1ccc(-c2nnc(SCc3nnc(-c4ccc(C)cc4)o3)n2CC)cc1 -2.9%
CC(C)(C)C(=O)CNS(=O)(=O)c1ccc(S(=O)(=O)NC2CCCC2)cc1 2.7%
Cc1ccc(OC(C)C)c(CN(CCO)CCO)c1 -3.1%
COc1ccc(S(=O)(=O)N2CCSC2c2ccc(N)cc2)cc1 (stereo not drawn) 2.5%
CSc1nn(CCc2ccncc2)c(=S)s1 -0.7%
COc1cc(NC(=O)c2cc(C)on2)cc(OC)c1OC 8%
N#C/C(=C\Nc1ccc2c(c1)OCCO2)c1nc2ccccc2[nH]1 -23.3%
CC(C)c1[nH]nc2c1C(Cc1ccccc1)C(C#N)=C(N)O2 (stereo not drawn) 5.2%
COc1ccccc1N1CCN(C(=O)c2c(-c3ccccc3Cl)noc2C)CC1 -6.4%
CC(=O)Nc1ccc(S(=O)(=O)Nc2cccc(N(C)S(C)(=O)=O)c2)cc1 -0.7%
CCOc1ccc(S(=O)(=O)Nc2ccccc2SC)cc1 -1.7%
NC(=O)c1ccsc1NC(=O)COc1ccccc1 9.1%
COC(=O)c1c(NS(C)(=O)=O)sc2c1CCCC2 3.6%
COc1ccc(NC(=O)CCn2nc(C)cc2C)cc1 -4.3%
O=C(CSc1nnc(Cn2c(=O)sc3ccccc32)n1CCc1ccccc1)N1CCCC1 1.9%
COc1ccc(S(=O)(=O)NCC2CCC(C(=O)N3CCC4(CC3)OCCO4)CC2)cc1 (stereo not drawn) -1.2%
CC1CCN(c2nc(-c3ccccc3)c(C#N)c(=O)[nH]2)CC1 -1.1%
C=CCn1c(O)c(C(CC)=Nc2ccccc2NC(=O)CC)c(=O)[nH]c1=O 0%
NC(=O)CSc1nnc(CCc2nc3ccccc3[nH]2)n1-c1ccccc1 -0.4%
COC(=O)c1ccc(Nc2nc(C)cc(=O)[nH]2)cc1 -5.8%
Cc1occc1C(=O)Nc1cc(C(C)(C)C)on1 -3.1%
CCn1c(=O)n(CC)c2cc(S(=O)(=O)Nc3ccccc3C)c(C)cc21 0.5%
CCOC(=O)N1CCN(C(=O)c2ccc(N3C(=O)c4ccccc4C3=O)cc2)CC1 -0.7%
O=C1OCC(Cn2c3ccccc3c3ccccc32)O1 (stereo not drawn) 4.8%
O=C(CN1C(=O)c2cccc3cccc1c23)N1CCN(Cc2ccc3c(c2)OCO3)CC1 -5.5%
CC(C)C(=O)Nc1cc(=O)[nH]c2ncnn12 -7.6%
CCN1C(=O)Cc2cc(S(=O)(=O)N3CCOCC3)ccc21 7%
N#Cc1cn(CC(=O)N2CCCC2)c2ccccc12 -2.4%
Clc1ccc(OCCn2cnc3ccccc32)c(Cl)c1 -4%
CCC(CC)C(=O)NCc1ccccc1Cl 0.3%
Cc1ccc(S(=O)(=O)/N=C2/C=C(C3C(=O)CC(C)(C)CC3=O)C(=O)c3ccccc32)cc1 4%
Cc1ccc(C(=O)COc2nc(C)cc(C)c2C#N)cc1 3.2%
Cc1cc(=O)n2nc(N3CCCC(C(=O)NCCCN4CCc5ccccc5C4)C3)sc2n1 (stereo not drawn) 3%
CC(C)OC(=O)C1CC=CCC1C(=O)Nc1ccc(Cl)cc1 (stereo not drawn) 0.4%
CCc1nnc(NC(=O)CSc2nnnn2C)s1 -1.1%
CC(C)CCNC(=O)c1ccc2c(c1)ncn2C1CCCCC1 0.7%
Oc1ccccc1CNCCCNCc1ccccc1O -1.3%
COc1ccccc1N1C(=O)CC(Sc2nc(C)cc(C)n2)C1=O (stereo not drawn) 0.9%
COC(=O)c1ccc(NC(=O)CCN2CCN(CCC(=O)Nc3ccc(C(=O)OC)cc3)CC2)cc1 2.6%
Cc1cc(C)c2c(N)c(S(=O)(=O)Cc3ccccc3)sc2n1 3.8%
O=C(O)CCN1C(=O)C2CCCCC2C1=O (stereo not drawn) -0.4%
Cc1ccc(OCC2Cn3c(nc4c3c(=O)n(C)c(=O)n4C)O2)cc1 (stereo not drawn) 1.1%
COc1ccc(OC)c(-n2nnnc2SCC(=O)O)c1 4.6%
CCC(=O)N(Cc1cc2ccccc2[nH]c1=O)C(C)C 7%
Cc1ccc2c(c1)NCC(C(=O)NCc1ccccc1)O2 (stereo not drawn) 1.6%
CCc1cccc(NS(=O)(=O)c2ccc3c(c2)oc(=O)n3C)c1 1.5%
CC1(c2ccc(OC(F)F)cc2)NC(=O)N(CC(=O)Nc2ccc3c(c2)OCO3)C1=O (stereo not drawn) -2.6%
Cc1cccc(C)c1NC(=O)NC1(C(=O)NCCCN2CCOCC2)CCCCC1 -2.5%
Cc1noc(C)c1COC(=O)CCCc1nc2ccccc2s1 0.6%
COc1ccc(C(=O)Nc2ccc3oc(-c4cccc(F)c4)nc3c2)cc1OC 2.4%
Cc1ccc(/C=N/NC(=O)CC2N=C(Cc3ccccc3)NNC2=O)cc1 (stereo not drawn) -1.6%

Source: PubChem BioAssay AID568 (Sanford-Burnham Center for Chemical Genomics, 2006)
